Data taken from ChEMBL document CHEMBL3988442, “University of Dundee, Small-Polar-MMV Screening Library” (2021).

Key:
[1] = biological target: T1, Aspartate--tRNA(Asp/Asn) ligase (Mycobacterium tuberculosis (strain ATCC 25618 / H37Rv)) (UniProt P9WFW3); assay: Assay for Asp RNA synthetase-1 from Mycobacterium tuberculosis; assay type: functional; set-up: scale not given: direction of the effect not stated beside the values; conditions: 30 µM; note: in the data most compounds retested in dose-response had high values
T1 sequence (whole entry): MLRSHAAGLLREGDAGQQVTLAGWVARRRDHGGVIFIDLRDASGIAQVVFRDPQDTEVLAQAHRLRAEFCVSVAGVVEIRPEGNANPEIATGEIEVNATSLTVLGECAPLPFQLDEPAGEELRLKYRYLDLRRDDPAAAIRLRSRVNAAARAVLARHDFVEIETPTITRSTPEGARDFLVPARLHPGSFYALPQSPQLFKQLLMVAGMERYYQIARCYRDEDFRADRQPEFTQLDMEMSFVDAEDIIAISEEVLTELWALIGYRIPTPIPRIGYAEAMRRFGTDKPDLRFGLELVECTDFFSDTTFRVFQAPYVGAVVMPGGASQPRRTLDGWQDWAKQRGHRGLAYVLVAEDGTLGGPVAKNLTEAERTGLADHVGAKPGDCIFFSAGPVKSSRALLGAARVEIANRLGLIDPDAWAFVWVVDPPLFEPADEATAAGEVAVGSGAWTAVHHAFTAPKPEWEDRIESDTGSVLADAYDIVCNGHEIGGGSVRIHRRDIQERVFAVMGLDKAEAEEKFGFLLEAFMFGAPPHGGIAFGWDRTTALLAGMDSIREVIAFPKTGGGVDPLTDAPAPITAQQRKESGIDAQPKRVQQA

[2] = biological target: Shiga toxin 2 (Escherichia coli O157:H7) (UniProt P09385+P09386); assay: E. coli 0.157:H7 Shiga Toxin SOP - stx2 screening assay; assay type: functional; set-up: scale not given: direction of the effect not stated beside the values; conditions: 30 µM

| Compound | Percent Effect [1] | Percent Effect [2] |
| --- | --- | --- |
| CN(C)C(=O)CN1CCC2(CCN(Cc3nccs3)CC2)C1=O | 7.45% | -16.7% |
| O=C(c1ccco1)N1CCCC(c2cc(C(F)F)n3ncnc3n2)C1 (centres undefined) | -0.849% | -7.72% |
| CC(C)c1nn(CC(=O)N2CCCCC2)c(=O)c2c1cnn2C(C)(C)C | -5.41% | 2.7% |
| CN(C)CC1CN(Cc2cccc(C(=O)N(C)C)c2)CCO1 (centres undefined) | -3.06% | -24.2% |
| COc1ccc(NC(C)=O)c(N2CCN(C(C)=O)CC2)n1 | 2.32% | -15.1% |
| N#Cc1ccc(CN2CCC(c3ccnn3CCO)CC2)cc1 | 1.21% | 23.2% |
| Cc1c(C(=O)NCC(C)C)nnn1-c1cccc2c1CCN(C)C2 | 0.928% | -7.34% |
| CC(NC1CCN(CCS(C)(=O)=O)CC1)c1ccc(Cl)cc1 (centres undefined) | 7.04% | -1.87% |
| COc1ccc(-n2ccc(C(=O)N3CCN(C)CC3C)n2)cc1 (centres undefined) | -10.9% | -0.158% |
| CCOc1ccc(Cl)c(C(=O)N2CCN(C(=O)c3ccoc3C)CC2)n1 | -4.19% | -1.17% |
| CNC(=O)CN1CCC(NC(=O)N(C)Cc2cc(C)on2)CC1 | -6.28% | 19% |
| Cc1cc(C[C@@H]2CCC[C@H]2NCc2cc(C)c(O)c(C)c2)on1 | 2.31% | -2.65% |
| Cc1nn(C)c(C)c1CC(=O)N1CCCC(n2ccnc2)C1 (centres undefined) | -4.83% | 12.9% |
| O=S(=O)(c1ccccc1)N1CCN(CCn2ccnc2)CC1 | -3.1% | 2.08% |
| CNC(=O)c1ccc(C(=O)N2CCCC(n3cc(C)cn3)C2)cn1 (centres undefined) | -5.95% | -41.9% |
| Cc1nc(CN2CCCN(C(=O)c3ccccn3)CC2)oc1C | -0.692% | 25.9% |
| CC(C)NC(=O)[C@@H]1C[C@H](N)CN1C(=O)c1cc2ccccc2[nH]c1=O | -2.73% | -0.544% |
| Cc1nn(C)c(N(C)C)c1CNC(C)COc1cccc(F)c1 (centres undefined) | -0.463% | -10.4% |
| COCCn1cc2c(n1)C(CNCc1ccc(F)cc1)OCC2 (centres undefined) | 1.2% | -6.53% |
| Cc1nn2cccnc2c1C(=O)N1CCCC(n2ccnc2)C1 (centres undefined) | 6.28% | -29.8% |
| NC(=O)Nc1cccc(Oc2ccccn2)c1 | -2.58% | -11.9% |
| COc1ccc(CNCCc2cc(F)cc3c2OCOC3)cc1O | 3.65% | -23.1% |
| CCn1nccc1CNC(=O)C1CCCC1 | 11.4% | -65.5% |
| O=C(CCN1CCCC1C1CCCCC1)N1CCc2sccc2C1 (centres undefined) | 2.02% | 8.04% |
| CC(C)c1nc(C2CCCN(Cc3nnc(C4CC4)o3)C2)no1 (centres undefined) | -2.16% | -7.91% |
| CC(C)c1nn(C)c(N(C)C)c1CNCc1ccc2c(c1)OCO2 | -1.77% | 30.6% |

| Compound | Percent Effect [1] | Percent Effect [2] |
| --- | --- | --- |
| CN(C)c1ccc(C(=O)N2CCN(Cc3cscn3)CC2)cc1F | 5.95% | -20.8% |
| CN1CCCc2cc(CNC(=O)c3ccncc3)ccc21 | -7.79% | -75.2% |
| CCOCC1CN(Cc2cnn(C)c2)Cc2ncn(CC3CC3)c21 (centres undefined) | 2.64% | 3.02% |
| O=C(NC1CC1)[C@H]1C[C@@H]2CCN(CCc3ccccc3)C[C@H]2O1 | 3.49% | -10.6% |
| CCc1cccc(OCC(=O)N2CCCC(n3cncn3)C2)c1 (centres undefined) | -0.88% | 26% |
| CS(=O)(=O)NCc1ncn2c1CN(C(=O)CC1CCCC1)CCC2 | -2.09% | -6.05% |
| O=C(Cc1cccc(F)c1)N1CCCCC1c1ccn2ccnc2n1 (centres undefined) | -2.63% | -7.82% |
| COCC(=O)NCc1cc(=O)n2c(n1)CN(CC1CCOC1)CCC2 (centres undefined) | -4.6% | -5.14% |
| CC(C)OCCCNC(=O)c1ccc(-c2ccco2)[nH]c1=O | -5.99% | 19% |
| O=C(Nc1ccnc(OC2CCOC2)c1)C1CCC1 (centres undefined) | -4.32% | -20.1% |
| O=C(c1cc(COc2ccc3c(c2)OCO3)[nH]n1)N1CC=CC1CO (centres undefined) | 1.75% | -30.9% |
| O=C(C1CC1)N1CC[C@H](O)[C@@H]1Cc1ccccc1 | -2% | 1.84% |
| O=C(c1ccccc1N1CCOCC1)N1CCCC(n2cccn2)C1 (centres undefined) | 0.062% | 19.5% |
| CCc1csc(C2CCCN(C(=O)c3c[nH]c(C)n3)C2)n1 (centres undefined) | -0.0911% | -10.2% |
| Cc1noc2nc(C3CCN(Cc4cccnc4)CC3)cc(C(F)F)c12 | 1.32% | -52.2% |
| CCn1ccnc1CN1CCCN(C(=O)c2sccc2C#N)CC1 | 1.71% | 2.81% |
| COCc1cc(NCc2cc(F)ccc2F)n2nccc2n1 | 7.1% | -13.4% |
| CC(C)Oc1ncnc2c1CCN(Cc1cccs1)CC2 | 1.14% | 17.6% |
| CCN(CC)C(=O)c1ccc(-c2ccsc2)nc1C | -1.17% | -6.7% |
| COCCN1CCC(CNC(=O)c2cc(C)cc(C)c2)C1 (centres undefined) | -2.92% | -3.77% |
| CCOc1ccc(-n2nnc(C(=O)O)c2-c2ccccn2)cc1 | 12% | -8.4% |
| CCS(=O)(=O)NC(C(=O)NC)c1ccc(F)c(F)c1 (centres undefined) | -0.436% | 10.3% |
| Cc1cc(C2CCCN(C(=O)c3cnn(C)c3)C2)ccn1 (centres undefined) | -6.03% | -7.91% |
| Fc1ccc(-c2nnc(CN3CCCC3Cn3cncn3)o2)cc1 (centres undefined) | -1.49% | -12.6% |
| COc1ccc2c(ccn2CCC(=O)O)c1 | -2.82% | -49% |
| COCc1ccccc1C(=O)NCCCN1CCCC1C(=O)N(C)C (centres undefined) | 5.84% | -26.7% |

| Compound | Percent Effect [1] | Percent Effect [2] |
| --- | --- | --- |
| Cn1cc(CN2CCC3(CC(=O)N(c4ccc5c(c4)OCO5)C3)C2)cn1 (centres undefined) | 2.85% | -15.8% |
| Cc1ccc(C(=O)NCCCNS(C)(=O)=O)c(=O)[nH]1 | -3.45% | -17.7% |
| Cc1ccsc1C(=O)NCCCn1nc2ccccn2c1=O | 1.69% | 16.8% |
| COc1ncccc1C(=O)Nc1nc2c(s1)CN(S(=O)(=O)C1CC1)CC2 | -4.8% | -20% |
| COCC(=O)N1CCC2(CC1)CC(CC(=O)NC1CC1)c1ccccc12 (centres undefined) | -1.39% | 9.56% |
| CS(=O)(=O)N1CCC2(CC1)CC(CC(=O)N1CCCC1)c1ccccc12 (centres undefined) | 5.87% | 8.75% |
| CC(=O)Nc1nc(C(=O)NCc2ccc(N3CCCCCC3)nc2)cs1 | 6.56% | -131% |
| CCOc1ccc(N2CCCN=C2NC(=O)c2cccc(Cl)c2)cc1 | 9.12% | -69.6% |
| COc1cc(CCC(=O)NCC2CCCN2C)ccc1OCC(F)(F)F (centres undefined) | 1.43% | 22.2% |
| O=C(NCc1cc[nH]n1)N1CCCCC(N2CCCC2)C1 (centres undefined) | 2.84% | 14.9% |
| O=C(c1ccc(F)cc1F)N1CC[C@H](O)[C@@H](N2CCOCC2)CC1 | 0.28% | -21.2% |
| Cc1cc(CNC2CCCN(c3cccnn3)C2)no1 (centres undefined) | 6.9% | -69.6% |
| CN(CCCC#N)C1CCCN(Cc2noc(C3CC3)n2)C1 (centres undefined) | -2.54% | 7.14% |
| Cc1ccc([C@]2(O)CC[C@H]3CN(Cc4cccc(Cl)c4Cl)C[C@H]32)nc1 | 7.16% | 6.78% |
| Cc1nc(C2CCCCN2C(=O)c2ccccc2)ncc1C(=O)N(C)C (centres undefined) | -6.63% | -5.42% |
| CCc1c(C(=O)N2CCN(c3ncccn3)CC2)cnn1C(C)(C)C | 3.62% | 30.7% |
| CCOCC1CN(C)Cc2cnn(CC3CCCC3)c21 (centres undefined) | -2.58% | -8.48% |
| CNc1cc2c(nn1)CCN(C(=O)c1ccc(-n3nccc3C)cc1)C2 | -2.02% | 26.8% |
| COc1ccc(CN2C[C@@H](N(C)Cc3ccco3)[C@H]3OCCC[C@H]32)cc1 | 0.632% | 4.78% |
| CCc1nc(CN(C)CC2CCN(CC(C)O)CC2)no1 (centres undefined) | -3.85% | 11% |
| Cc1ccc2c(n1)N(CCn1cccn1)CCN(C(=O)NC1CC1)C2 | 0.917% | 6.77% |
| CS(=O)(=O)c1ccc(NC(=O)NCc2ccc3c(c2)CCC3)cn1 | 1.92% | -9.09% |
| NC(=O)Cn1cc(NC(=O)N2CCCC2)cn1 | -2.12% | -31.6% |
| CC(=O)N1CCCC1c1cccc(Cc2ccccc2F)n1 (centres undefined) | -0.134% | 4.04% |
| CN(Cc1ccco1)Cc1ccccc1CNC(=O)c1cc[nH]n1 | 0.435% | 9.38% |
| CC(C(=O)NCCCN1CCCCCC1=O)n1cncn1 (centres undefined) | 2.08% | 20% |

| Compound | Percent Effect [1] | Percent Effect [2] |
| --- | --- | --- |
| CCNc1cc2c(nn1)CCN(C(=O)Cc1c(C)noc1C)C2 | 0.225% | 16% |
| CCN1CCN(C2CCN(Cc3nc(-c4ccoc4)no3)CC2)C1=O | 1.49% | 22.7% |
| CC(=O)NC(C)c1ccc(OCC2CC2)c(F)c1 (centres undefined) | 0.15% | 4.12% |
| O=C(c1cnc(-c2ccco2)s1)N1CCCC1Cn1cccn1 (centres undefined) | -5.14% | -4.37% |
| Cc1nc(-c2ccsc2)ccc1C(=O)O | -0.501% | -2.78% |
| CC(O)CN1CCN(C(=O)c2ccc3c(c2)COC3)CC1 (centres undefined) | -4.85% | -19.4% |
| COCCN1CCC(NCc2ccc(C#N)cc2)C1 (centres undefined) | -2.03% | -49.3% |
| COc1ccccc1C(=O)N1CC(Cc2nccc3ccn(C)c23)C1 | -0.878% | -11.7% |
| CC(=O)N1CCCn2nc(CNS(=O)(=O)N3CCCCCC3)cc2C1 | -7.71% | -4.22% |
| Cc1nc(C)n(CC2CN(c3ncnc4[nH]ccc34)CCO2)n1 (centres undefined) | 0.364% | -9.54% |
| CS(=O)(=O)NCc1cc2n(n1)CCCN(Cc1cccc(C#N)c1)C2 | 0.342% | 18.6% |
| Cc1ccc(CNC2CCN(CCc3ccncc3)CC2)s1 | -2.55% | -53.8% |
| Cc1cc(F)ccc1CNCCn1cccn1 | -3.06% | 13% |
| O=C(c1ccc(F)c(F)c1)N1CCCC1CN1CCCC1 (centres undefined) | -3.65% | -41.7% |
| Cc1nc(C)n(CC2CCCCN2CC(=O)Nc2ccncc2)n1 (centres undefined) | -1.82% | -16.8% |
| COC(=O)Cn1c(=O)nc2n1C(=O)N(c1ccc(Cl)cc1)C2 | 1.73% | -16.1% |
| COc1cccc2c1OCC(C(=O)N1CCC(N3CCOC3=O)CC1)C2 (centres undefined) | -3.21% | 17% |
| O=C(NCc1ccco1)C1CCCN1Cc1nc(-c2ccco2)no1 (centres undefined) | 3.58% | 23.3% |
| Cn1ccc(C(=O)NCc2cccc(N3CCCCC3=O)c2)cc1=O | 0.417% | -29.6% |
| c1ccc(-c2cnc(CNCC3CCCN3c3cccnn3)o2)cc1 (centres undefined) | 1.15% | 11.4% |
| O=C(c1cccs1)N1CC[C@H](O)[C@@H]1Cc1ccccc1 | 0.296% | -7.22% |
| COc1cc(C)nc(N2CCN(C(=O)c3ccccc3C)CC2)n1 | 6.7% | 3.55% |
| CS(=O)(=O)N1CCC2(CC1)CC(CC(=O)NC1CC1)c1ccccc12 (centres undefined) | 6.15% | 4.11% |
| CCc1nc(CC(=O)N2CCn3c(nnc3C(C)C)C2)cs1 | -0.367% | -14.7% |
